From PubChem
HGIII-sPLA2 inh: Inhibits HGIII-sPLA2 liposome hydrolysis, primary screen; Q9NZ20; QFRET BODIPY PC-A2 liposome hydrolysis, fluorescence; inhibition, % at 12.2 µM; 370,000 tested, 0.56% active;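 active = inhibition above mean plus 3 SD of compounds lying within the high and low control bounds, cut at about 19% in these data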
Target sequence (Q9NZ20 whole entry, looked up): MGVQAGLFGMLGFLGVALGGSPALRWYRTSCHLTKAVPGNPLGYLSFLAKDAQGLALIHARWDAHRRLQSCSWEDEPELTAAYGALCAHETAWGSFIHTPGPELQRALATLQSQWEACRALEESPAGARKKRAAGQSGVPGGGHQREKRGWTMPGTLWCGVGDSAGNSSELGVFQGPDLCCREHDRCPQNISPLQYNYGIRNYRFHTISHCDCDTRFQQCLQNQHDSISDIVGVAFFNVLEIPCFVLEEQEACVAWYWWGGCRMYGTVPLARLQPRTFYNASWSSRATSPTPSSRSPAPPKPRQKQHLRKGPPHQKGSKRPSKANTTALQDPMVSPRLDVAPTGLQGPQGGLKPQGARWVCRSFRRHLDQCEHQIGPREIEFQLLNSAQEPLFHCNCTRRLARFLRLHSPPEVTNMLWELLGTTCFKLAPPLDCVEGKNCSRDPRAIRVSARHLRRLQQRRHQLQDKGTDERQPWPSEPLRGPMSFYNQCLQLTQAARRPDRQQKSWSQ
PG9 Ab binder: binds the HIV-1 gp120 antibody PG9; TR-FRET gp120-PG9 antibody binding; inhibition, % at 6.7 µM; 360,000 tested, 0.43% active; AID 624416; in the data active = inhibition above about 8.5%
rCAG binder: binds r(CAG) RNA repeats | r(CAG) RNA repeat, TO-PRO-1 dye displacement fluorescence | inhibition, % at 3 µM | 370,000 tested, 1.3% active | AID 651821;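 active = inhibition above the plate cutoff, the mean of all test compounds on that plate plus 3 SD, cut at about 35% in these data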;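 also: higher means more dye released from RNA so lower well fluorescence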
MsrA inh: inhibits bovine methionine sulfoxide reductase A; purified bovine MsrA, absorbance read-out; inhibition, % at 15.5 µM; 360,000 tested, 0.75% active; AID 651718; in the data active = inhibition above about 4.5%
bovine MsrA act: bovine methionine sulfoxide reductase A activation; purified bovine MsrA, absorbance read-out; activation, % at 10.6 µM; 360,000 tested, 0.3% active; in the data active = activation above about 7.5%
PG9 binder conf: confirmation of small molecules binding HIV-1 gp120 antibody PG9; inhibition, % at 6.7 µM; 1,500 tested, 90% active; shares compounds with PG9 Ab binder; AID 651571; TR-FRET PG9 antibody binding, biochemical; in the data active = inhibition above about 9%
PGV04 counter: binds control antibody PGV04 in PG9 binder counter-screen; inhibition, % at 6.7 µM; AID 651604; TR-FRET PGV04 antibody-gp120 binding, biochemical; shares compounds with PG9 Ab binder; 1,500 tested, 95% active; in the data active = inhibition above about 9.5%
PG9 bind DR: small molecules binding HIV-1 gp120 antibody PG9. shares compounds with PG9 Ab binder. TR-FRET PG9 antibody-gp120 binding inhibition. IC50, µM. 95 tested, under 10 active. AID 651848; in the data active = IC50 below about 10 µM
PGV04 DR counter: PGV04 binding, dose response counter-screen; AID 651937; IC50, µM; shares compounds with PG9 Ab binder; 95 tested, 20% active; TR-FRET binding to control antibody PGV04
PG126 DR counter: counter-screen for PG9 binders: binding to control antibody PG126 | IC50, µM | TR-FRET binding to antibody PG126, counterscreen | AID 651939 | 95 tested, 20% active | shares compounds with PG9 Ab binder
Of the large screens only hits and unclear results are named; the others gave an inactive call (follow-up assays come after a bar, where shown). Shown are actives, neighbours in structure and some others; about 3.2% of the full set was active somewhere. Rule as the data show it, unless noted: active = IC50 below about 9 µM; inactive = the rest.

O=C(Cc1ccccc1)Nc1nc(=O)c2ccccc2s1	PG9 Ab binder 67.6 | PG9 binder conf 71.7 | PGV04 counter 77.9
Cc1ccsc1C(=O)Nc1ccc(O)c(-c2nc3ccccc3s2)c1	PG9 Ab binder 51 | PG9 binder conf 58 | PGV04 counter 78
COc1ccc(NC(=O)CN(c2ccc([N+](=O)[O-])cc2)S(=O)(=O)c2ccccc2)cc1	none
CCCc1nnc(NC(=S)Nc2ccccc2)s1	PG9 Ab binder 11.3 | PG9 binder conf 10.2 | PGV04 counter 12.6
CCOC(=O)[C@@]12CCCC3=C1N(CCC3)C(=O)[C@H]2CC(=O)NCC12CC3CC(CC(C3)C1)C2	none (no result: PG9 Ab binder, MsrA inh, bovine MsrA act)
COc1ccc(OC)c(N(CC(=O)NCc2ccccc2)S(=O)(=O)c2ccc(OC)c(OC)c2)c1	none
O=C(Nc1ccccc1)c1cnc(-c2ccccc2)nc1-c1ccccc1	PG9 Ab binder 16.2 | PG9 binder conf 20.4 | PGV04 counter 27.9
Cc1ccc(CNC(=O)c2cc3c(s2)CN(Cc2ccccc2)C3)cc1	PG9 Ab binder 18 | PG9 binder conf 20 | PGV04 counter 21
COC(=O)C1CN(Cc2cn(CCC3OCCO3)nn2)CCS(=O)(=O)N1Cc1ccc(Cl)cc1 (centres undefined)	none (no result: PG9 Ab binder, MsrA inh, bovine MsrA act)
O=C1NN(c2ccccc2)C(=O)/C1=C\c1ccc2c(c1)OCO2	none
COc1ccc(Cl)cc1NC(=O)c1[nH]c(C)c(C(C)=O)c1C	PG9 Ab binder 27.0 | PG9 binder conf 28.4 | PGV04 counter 31.4
COc1cc2cc(C(=O)N(C)Cc3ccccc3)[nH]c2cc1OC	PG9 Ab binder 16 | PG9 binder conf 15 | PGV04 counter 22
CCOC(=O)CNC(=O)CSc1nc(C(C)C)nc2c1cnn2-c1ccccc1	PG9 Ab binder 8.6 | PG9 binder conf 10 | PGV04 counter 15
CC(=O)Nc1c(C)ccc(CNC(=O)COc2ccc(F)cc2)c1C	none
COc1ccc(OC)c(Nc2nc(-c3ccccc3O)nc3ccccc23)c1	PG9 Ab binder 50.0 | PG9 binder conf 50.8 | PGV04 counter 74.9
COc1ccc(C2C(C(=O)OC(C)C)=C(C)N=c3s/c(=C\c4cccs4)c(=O)n32)cc1 (centres undefined)	none
Cn1c(N)c(S(=O)(=O)NCc2ccccc2)c(=O)n(C)c1=O	none
COc1ccc(OCC(C)CN2CCC(C(O)(c3ccccc3)c3ccccc3)CC2)cc1 (centres undefined)	none (no result: PG9 Ab binder, MsrA inh, bovine MsrA act)
O=C(Nc1ccc(F)cc1Cl)c1ccc2c(=O)n3c(nc2c1)CCCCC3	PG9 Ab binder 29 | PG9 binder conf 30 | PGV04 counter 9.7 | PG9 bind DR inactive | PGV04 DR counter inactive | PG126 DR counter inactive
CC(C)(C)OC[C@H](NC(=O)c1[nH]cnc1C(=O)Nc1ccccc1F)C(=O)OC(C)(C)C	none
c1ccc(-c2cc(-c3nnc4sc(Cc5cccs5)nn34)[nH]n2)cc1	none (no result: PG9 Ab binder, MsrA inh, bovine MsrA act)
N#Cc1ccc(Cl)cc1NC(=O)COC(=O)c1ccc2c(c1)OCCO2	PG9 Ab binder 50 | PG9 binder conf 40 | PGV04 counter 69
CCN(C(=O)CSc1nnc(-c2cccnc2)n1Cc1ccco1)c1ccccc1C	none (no result: PG9 Ab binder, MsrA inh, bovine MsrA act)
O=C(Oc1c(Br)cc(Br)c2cccnc12)N1CCCCC1	PG9 Ab binder 9.1 | PG9 binder conf 14 | PGV04 counter 18
COc1ccc(/C=N/n2c(-c3ccc(C)cc3)n[nH]c2=S)cc1OC	none
CC(Sc1cnc2ccccc2n1)C(=O)O (centres undefined)	PG9 Ab binder 12.6 | PG9 binder conf 17.8 | PGV04 counter 22.6
CCCCCNC(=O)C(c1ccncc1)n1c(=O)c(-c2ccco2)nc2ccccc21 (centres undefined)	PG9 Ab binder 9.1 (no result: bovine MsrA act) | PG9 binder conf inactive | PGV04 counter inactive
COc1ccc(OC)c(NC(=O)c2[nH]c(C)c(C(C)=O)c2C)c1	none
FC(F)(F)c1ccccc1NC(=S)OC1CCC12CCC(c1ccccc1)CC2 (centres undefined)	none (no result: PG9 Ab binder, MsrA inh, bovine MsrA act)
O=C(OCCN1CCCCC1)C1(c2ccccc2)CCCC1	none
O=C(NCCc1ccccc1Cl)[C@@H]1CCCN1C(=O)[C@@H](NC(=O)N1CCOCC1)C1CCCCC1	none (no result: bovine MsrA act)
CC(=O)Nc1ccc(-c2cc(-c3ccc(NC(C)=O)cc3)nc(-c3ccc(NC(C)=O)cc3)n2)cc1	PG9 Ab binder 29 | PG9 binder conf 25 | PGV04 counter 45
O=S(=O)(c1ccc(Cl)c(NC(=S)Nc2ccccc2N2CCOCC2)c1)N1CCOCC1	none
O=C(Nc1nnc(SCc2ccc(F)cc2)s1)c1ccc2ncsc2c1	PG9 Ab binder 9.7 | PG9 binder conf 19 | PGV04 counter 25
Cc1ccc(-c2cc(C(=O)O)c3cc(Br)ccc3n2)s1	PG9 Ab binder 23.5 | PG9 binder conf 28.4 | PGV04 counter 42.9
O=C(COC(=O)c1ccc2c(c1)OCO2)NCc1ccc(Cl)cc1	PG9 Ab binder 12 | PG9 binder conf inactive | PGV04 counter 19
CC(=O)N1CCN(c2ccc(NCc3ccc(Br)o3)cc2)CC1	none
COc1cc(/C=N\NC(=O)c2ccc(-c3ccccc3)cc2)cc(OC)c1O	none
CCCn1c(=O)c(C(=O)NCC2CCCO2)c(O)c2ccccc21 (centres undefined)	PG9 Ab binder 8.6 | PG9 binder conf 11.9 | PGV04 counter 15.5
Cc1ccc(-c2cc(C(=O)O)c3cc(Br)ccc3n2)o1	PG9 Ab binder 13.5 | PG9 binder conf 10.5 | PGV04 counter 19.9
Cc1cccc(-c2cccc3c4c([nH]c23)[C@@H]2C[C@H](N(C)C(=O)NC3CCCCC3)[C@H]([C@H](C)O)CN2CC4)c1	none (no result: PG9 Ab binder, MsrA inh, bovine MsrA act)
Nc1nc2cc(Cl)ccc2cc1C(=O)NCCCc1ccccc1	none (no result: HGIII-sPLA2 inh, PG9 Ab binder, rCAG binder, MsrA inh)
O=C(N/N=C/c1ccccn1)c1cc(-c2ccncc2)nc2ccccc12	PG9 Ab binder 15 | PG9 binder conf 19 | PGV04 counter 34
C#CCNC(=O)C[C@H]1C(=O)N(Cc2ccc(OC)cc2)C2=CCCC[C@@]21C(=O)OCC	none (no result: PG9 Ab binder, MsrA inh, bovine MsrA act)
Cc1cc(NC(=O)CSc2nc(C3CC3)nc3sc(C)c(C)c23)no1	PG9 Ab binder 8.9 | PG9 binder conf 13.1 | PGV04 counter 12.0 | PG9 bind DR inactive | PGV04 DR counter inactive | PG126 DR counter inactive
O=C(Nc1ccccc1)c1ccc(-c2ccc(F)cc2)s1	PG9 Ab binder 18.6 | PG9 binder conf 20.4 | PGV04 counter 28.3
